In the library only some 7.3% were active in any assay of this set; here they are far more common.
Vaccinia Venus: vaccinia inhibition (Venus reporter); Vaccinia virus Venus reporter expression, fluorescence; Potency, µM (highest dose often 36.5 µM), hits mostly inhibitors; 0.46% of 330,000 active; AID 720580; calls by dose curve; tested in A549 cells; further: nearly all actives have a fitted effect of over 30% in size
HCMV inh: inhibitors of human cytomegalovirus; 4.5% of 410,000 active; HFF cells, HCMV-luciferase reporter, 72 h; hits give low values; activity change, negative = inhibition, % at 57.5 µM; in the data active means activity change below about -60%; inconclusive means no clear call, values can overlap the other calls; inactive means above about -39%
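Human foreskin fibroblasts infected with luciferase-reporter HCMV at MOI 1 PFU/cell, compounds at two doses. Luciferase measured 72 h post infection; normalized to buffer-only basal and Salinomycin (10uM) controls.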
Vaccinia mCherry: vaccinia inhibition (mCherry reporter) | Vaccinia virus mCherry reporter infection, fluorescence | AID 720579 | Potency, µM (doses to about 36.5 µM), hits mostly inhibitors | 0.63% of 310,000 active; calls by dose curve; tested in A549 cells; further: nearly all actives have a fitted effect of over 35% in size
FMDV antiviral: blocks foot and mouth disease virus | 1.2% of 410,000 active | AID 1159524 | FMDV antiviral cell-based qHTS | Potency, µM (highest dose often 57.9 µM), usual class: inhibitors; calls by dose curve; tested in HEK293T cells; further: read-out not given here; nearly all actives have a fitted effect of over 45% in size
HCV inhibitor: blocks hepatitis C virus; 3.4% of 340,000 active; Huh7.5.1 HCVcc-Cre infection, luciferase reporter, 44 h; Potency, µM (highest dose often 41.8 µM), usual class: inhibitors; active means well fitted inhibition curve with a large enough effect; inconclusive means small, poorly fitted or top-dose-only effect, or another doubt; inactive means no such curve, though single readings can be large or run the other way
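1,000 cells/well; 4 h culture; + compound; + HCVcc-Cre (~0.5 moi); 44 h; luciferase substrate, RT 15 min; read 15 sec.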
Large screens that a line does not name were inactive.

Cc1ccc(SCc2nc(N)nc(Nc3ccccc3C)n2)cc1C	HCMV inh -101, HCV inhibitor 13µM
CCN(CC(=O)Nc1c(F)cccc1F)C(=O)c1cc(C)oc1C	none
O=C(Nc1cc(S(=O)(=O)N2CCCCC2)ccc1Cl)c1ccccc1NS(=O)(=O)c1ccc(F)cc1	Vaccinia Venus inconclusive, Vaccinia mCherry inconclusive, HCV inhibitor 10µM (no result: HCMV inh)
COc1cccc(/C=C/C(=O)NNC(=O)CCN2CCN(Cc3ccccc3)CC2)c1	Vaccinia mCherry inconclusive
CCc1cc2c(NCc3ccco3)ncnc2s1	FMDV antiviral inconclusive, HCV inhibitor 16µM
Cc1cc(C(=O)CSc2ncnc3ccccc23)c(C)n1C1CC1	HCV inhibitor 10µM
CC(C)COc1ccc(C/C(N)=N/n2cnnc2)cc1	HCMV inh -94, HCV inhibitor 14µM
O=C(NCc1ccc(F)cc1)c1cc(S(=O)(=O)N2CCCCC2)ccc1Cl	HCMV inh -101.8 (no result: Vaccinia Venus, Vaccinia mCherry)
Cc1nn2c(N3CCN(C)CC3)cc(C(C)(C)C)nc2c1-c1ccccc1	HCMV inh -67, FMDV antiviral inconclusive, HCV inhibitor inconclusive
O=C(Nc1ccc(Cl)c(Cl)c1)c1ccccc1	HCV inhibitor inconclusive
Oc1c(C(Nc2cccc(C(F)(F)F)c2)c2cccnc2)ccc2cccnc12 (centres undefined)	HCV inhibitor 11µM
CCOc1ccc(CCNC(=O)c2cccc(N3CCCC3=O)c2)cc1OCC	HCMV inh -79.4
COc1ccc([N+](=O)[O-])cc1C(=O)NCCOc1ccc(Cl)cc1	HCV inhibitor inconclusive (no result: Vaccinia Venus, Vaccinia mCherry)
CCCCN(CCCC)c1nc(-c2ccncc2)nc2ccccc12	HCMV inh -70, FMDV antiviral 28µM (no result: Vaccinia Venus, Vaccinia mCherry)
COc1ccc(-n2c(C)cc(C(=O)Cn3nc(C(=O)O)c4ccccc4c3=O)c2C)cc1	none
COc1ccc(-c2nnc(NC(=O)c3ccc(S(=O)(=O)N4COCC4(C)C)cc3)o2)cc1	Vaccinia Venus inconclusive, HCMV inh -62, HCV inhibitor inconclusive
O=C(CCS(=O)(=O)c1ccc(Br)cc1)NC1CCCCCC1	none (no result: Vaccinia Venus, Vaccinia mCherry)
CCOc1ccccc1NC(=O)COC(=O)CCOc1cc(C)ccc1C	none
Cc1ccc(C(=O)COC(=O)C(Cc2c[nH]c3ccccc23)NC(=O)c2ccc(C(C)(C)C)cc2)cc1 (centres undefined)	none (no result: HCV inhibitor)
COc1ccc(C2=NOC(Cn3nc(-c4ccccc4)cc3C(=O)NCc3cccs3)C2)cc1 (centres undefined)	HCV inhibitor inconclusive
CC1(C(=O)NS(=O)(=O)Cc2ccccc2)CCN1C(=O)Cc1ccccc1 (centres undefined)	none (no result: HCV inhibitor)
COc1ccccc1N1CCN(c2nc(CNC(=O)c3ccccc3F)nc3ccccc23)CC1	none (no result: HCMV inh, HCV inhibitor)
COc1ccc(C(=O)/C=C/Nc2ccc(S(N)(=O)=O)cc2)cc1OC	none
C#Cc1cccc(C(=O)NCc2nc(-c3ccccc3NC(C)=O)oc2C)c1	none (no result: HCMV inh, HCV inhibitor)
CSC(=S)NN=C(C)c1cccc(C)n1	Vaccinia Venus inconclusive, HCMV inh -80, Vaccinia mCherry inconclusive, HCV inhibitor 4µM
CCOc1ccc(CSCCNC(=S)Nc2ccc(OC)cc2)cc1	HCMV inh -81.3, HCV inhibitor 10µM (no result: Vaccinia Venus, Vaccinia mCherry)
Cc1ccc(NS(=O)(=O)c2cc(C(=O)NCCSC3CCCCC3)ccc2C)cc1	HCV inhibitor inconclusive (no result: Vaccinia Venus, Vaccinia mCherry)
CCc1ccc(-c2cc(C)no2)cc1S(=O)(=O)N1CCN(c2ccc(F)cc2)CC1	HCMV inh inconclusive, FMDV antiviral inconclusive, HCV inhibitor 5µM (no result: Vaccinia Venus, Vaccinia mCherry)
COc1cccc2c1C(=O)c1c(O)c3c(c(O)c1C2=O)C[C@@](O)(C(=O)CO)C[C@@H]3O[C@H]1C[C@H](N)[C@H](O)[C@H](C)O1	HCMV inh -97.7, FMDV antiviral inconclusive
CCCn1c2c(c(O)c(C(=O)NCc3ccccc3)c1=O)CCCC2	HCV inhibitor 5µM
CCCN(CC(=O)Nc1ccccc1Br)CC(=O)Nc1ccc(F)c(F)c1F	HCV inhibitor inconclusive
COc1ccc(CNC(=O)c2cccc(S(=O)(=O)N3CCCCC3)c2)cc1OC	HCMV inh -87.1, FMDV antiviral inconclusive, HCV inhibitor 6.31µM (no result: Vaccinia Venus, Vaccinia mCherry)
O=C(OC[C@H]1O[C@@H](OC(=O)c2cc(O)c(O)c(OC(=O)c3cc(O)c(O)c(O)c3)c2)[C@H](OC(=O)c2cc(O)c(O)c(OC(=O)c3cc(O)c(O)c(O)c3)c2)[C@@H](OC(=O)c2cc(O)c(O)c(OC(=O)c3cc(O)c(O)c(O)c3)c2)[C@@H]1OC(=O)c1cc(O)c(O)c(OC(=O)c2cc(O)c(O)c(O)c2)c1)c1cc(O)c(O)c(OC(=O)c2cc(O)c(O)c(O)c2)c1	Vaccinia Venus 10µM, Vaccinia mCherry 5.62µM, HCV inhibitor 11.2µM (no result: HCMV inh)
O=C1OC(c2cc(I)c(O)c(I)c2)(c2cc(I)c(O)c(I)c2)c2ccccc21	none (no result: Vaccinia Venus, Vaccinia mCherry, FMDV antiviral, HCV inhibitor)
O=C(Nc1ccc([N+](=O)[O-])cc1)Nc1ccc(N2CCOCC2)c2nonc12	Vaccinia Venus 10µM, HCMV inh inconclusive, Vaccinia mCherry inconclusive, FMDV antiviral inconclusive
CCOC(=O)c1ccc(Nc2nc3nonc3nc2Nc2cccc(C)c2C)cc1	Vaccinia Venus inconclusive, HCMV inh -97, Vaccinia mCherry inconclusive, FMDV antiviral inconclusive (no result: HCV inhibitor)
O=C(Nc1ncc(Cc2ccccc2)s1)c1cccs1	Vaccinia Venus inconclusive, HCV inhibitor inconclusive (no result: Vaccinia mCherry)
CCOc1ccc(NC(=O)Cn2c(=O)oc3cc(S(=O)(=O)NC4CCCC4)ccc32)cc1	none (no result: HCV inhibitor)
S=C(NCCCc1ccccc1)Nc1ccc(Cl)cc1	Vaccinia Venus inconclusive, HCMV inh -97.6, HCV inhibitor inconclusive
O=C(c1cn(-c2ccccc2)nc1-c1ccccc1)N1CCN(c2ccccn2)CC1	HCV inhibitor 10µM (no result: Vaccinia Venus, Vaccinia mCherry)
CCCCS(=O)(=O)N1CCCC(C(=O)Oc2ccc(Cl)cc2)C1 (centres undefined)	none
S=C(NCc1ccccc1)Nc1ccncc1	HCMV inh inconclusive, HCV inhibitor 1.78µM
COc1ccc(C2(O)CCN(CC(=O)Nc3nc(-c4ccccc4)cs3)CC2)cc1	Vaccinia mCherry inconclusive, FMDV antiviral 28µM, HCV inhibitor inconclusive
COc1ccc(C/C(N)=N/n2cnnc2)cc1	HCMV inh inconclusive (no result: FMDV antiviral)
CCOc1ccccc1CNC(=O)c1nc(-c2ccc(Cl)cc2)n2c1CCCCC2	none (no result: HCV inhibitor)
NC(CCc1ccccc1)c1csc(Nc2ccc(C(=O)c3ccccc3)cc2)n1 (centres undefined)	Vaccinia Venus inconclusive (no result: HCV inhibitor)
COc1ccc(C(=O)Nc2cc3c(cc2OC)CCCC3)cc1Br	HCV inhibitor inconclusive
NC(Cc1ccc(C(F)(F)F)cc1)c1csc(Nc2ccc(C(=O)c3ccccc3)cc2)n1 (centres undefined)	Vaccinia Venus inconclusive, HCMV inh -63, Vaccinia mCherry inconclusive (no result: HCV inhibitor)
Nc1[nH]c(C(=O)c2ccc(Br)cc2)c(-c2ccccn2)c1C(=O)NCCc1c[nH]c2ccccc12	none (no result: Vaccinia Venus, Vaccinia mCherry, FMDV antiviral, HCV inhibitor)
Cc1ccc(S(=O)(=O)NCc2ccncc2)cc1C	HCMV inh -68, HCV inhibitor 2.2µM
Oc1cccc(/C=N/Nc2cccc3cccnc23)c1	HCV inhibitor inconclusive
COc1cccc(C(=O)NCC(=O)OCc2cc(=O)n3c(C)csc3n2)c1	none (no result: HCV inhibitor)
CCC12C(=O)C(CC)(C(c3ccccc3)=C1c1ccccc1)[C@@H]1C(=O)N(c3ccc(C)cc3)C(=O)C12 (some centres undefined)	none
COc1ccc(/C=C/C(=O)c2cc(F)ccc2OC(=O)c2ccccc2)cc1OC	Vaccinia Venus inconclusive, HCMV inh -96.6, Vaccinia mCherry inconclusive, FMDV antiviral 28.2µM, HCV inhibitor inconclusive
O=C(O)c1ccccc1Nc1cc(Cl)c2nonc2c1[N+](=O)[O-]	FMDV antiviral inconclusive
COc1ccc(Nc2nnc(SCC(=O)NC(=O)Nc3ccc4c(c3)OCCO4)s2)cc1	HCV inhibitor 11.2µM (no result: Vaccinia Venus, Vaccinia mCherry)
Cc1csc2c(N3CCN(C(=O)NC(C)(C)C)CC3)ncnc12	HCV inhibitor inconclusive
CC1CN(S(=O)(=O)c2cc(C(=O)NCCC3=CCCCC3)ccc2Cl)CC(C)O1 (centres undefined)	HCMV inh -81.6, HCV inhibitor inconclusive
N=C(N)SCc1ccc(Cl)cc1Cl	FMDV antiviral inconclusive, HCV inhibitor 11.2µM
Cc1ccc(NC(=S)NNS(=O)(=O)c2ccc3ccccc3c2)cc1Cl	Vaccinia mCherry inconclusive
